# Measurements: PubChem BioAssay (Tox21)
# Results filed as inconclusive are left out. A number with no mark means an inactive call. Calls come from the whole dose curve; as a rule, active = well fitted inhibition curve with a large enough effect in the signal ratio in the repeat runs (not every such curve was filed as active); inconclusive = weak or mixed curves, or effect the other way; inactive = flat fitted curve, though single readings scatter; the % refers to the signal ratio.
# Test: cAMP Responsive Elements (CRE) small molecule antagonists, cell-based qHTS assay (AID 1963591)
# Conditions: CRE-bla HEK293T, beta-lactamase FRET ratio; series mostly up to 92.4 µM; activity change, negative = inhibition: at the top concentration
# Excerpt: U.S. Tox21 Program National Center for Advancing Translational Sciences [NCATS] Division of Preclinical Innovation [DPI] U.S. Environmental Protection Agency [EPA] National Institutes of Environmental Health Sciences [NIEHS] National Toxicology Program [NTP] U.S. Food and Drug Administration [FDA] Tox21 Assay Overview: CREB (cyclic-AMP Responsive Element Binding Protein) is a cellular transcription factor. It binds to certain DNA sequences called cAMP Responsive Elements (CRE) and regulates the transcription of the genes. […] This cell line can be used to find agonists/antagonists of the cyclic AMP signaling pathway. The activation of the report gene under culture conditions can be detected by fluorescence intensity. This cell line has been used to screen the Tox21 10K compound library to […].
# Tox21 Assay Protocol Summary: CRE-bla Hek 293T cells were suspended in assay medium (DMEM containing 10% dialyzed FBS, 0.1 mM NEAA, 1 mM sodium pyruvate and 25 mM HEPES) and dispensed at 2,000 cells/4 uL /well into 1536-well black wall/clear bottom plates using a Multidrop Combi (ThermoFisher Scientific, Waltham, MA) dispenser. After the assay plates were incubated at 37 C/5% CO2 for 18 hrs, 23 nL of compounds dissolved in DMSO, positive controls or DMSO only was transferred to the assay plate by a pintool workstation (Kalypsys, San Diego, CA), followed by addition of 1 […] uL of 1.25uM NKH477 (0.25 uM as final concentration) in assay medium using a Flying Reagent Dispenser (Aurora Discovery, San Diego, CA). The plates were incubated at 37 C and 5% CO2 for 3 hrs. Then 1 uL of LiveBLAzer B/G FRET substrate (Invitrogen, Carlsbad, CA) was added to each well using Bioraptr Flying Reagent Dispenser (FRD, Aurora Discovery, San Diego, CA). The plates were incubated at room temperature for 2 h.
# % is set by controls: 0 for no effect and ±100 for the full control effect.
row,SMILES,"activity change, negative = inhibition"
1,Nc1cc(S(=O)(=O)O)ccc1O,0.7%
2,S=C(SSSSSSC(=S)N1CCCCC1)N1CCCCC1,-25.4% [at 18.9 µM]
3,O=C(O)CCCC[P+](c1ccccc1)(c1ccccc1)c1ccccc1,-6.79% [at 42.4 µM]
4,BrC(Br)C(Br)Br,-0.966%
5,C[C@]12CCC(=O)C=C1CC[C@@H]1[C@@H]2[C@@H](O)C[C@@]2(C)[C@H]1CC[C@]2(O)C(=O)COC(=O)CCC(=O)O,-3.69% [at 42.4 µM]
6,C=C(C)CCO,1.29%
7,Cc1cn[nH]c1,-7.26% [at 42.4 µM]
8,CCCCC,-0.313%
9,CCCCCC(=O)OCC,-4%
10,OC1CCCc2ccccc21 (stereo not given),1.05%
11,O=C1CCC(C2CCCCC2)CC1,11.9%
12,CCC(=O)OC(=O)CC,2.82%
13,O=C(O)c1cccc(C(=O)O)n1,7.72%
14,CC(C)(C)C1CCC(=O)CC1,2.22%
15,CNS(=O)(=O)CCc1ccc2[nH]cc(C3CCN(C)CC3)c2c1,-0.791% [at 42.4 µM]
16,CC[N+](C)(CC)CCOC(=O)C(O)(c1ccccc1)C1CCCCC1 (stereo not given),13.6% [at 42.4 µM]
17,C=CC(C)(CCC=C(C)C)OC(=O)C(C)C (stereo not given),-3.36%
18,Cc1cc(C(C)(C)C)c(O)c(C)c1Cn1c(=O)n(Cc2c(C)cc(C(C)(C)C)c(O)c2C)c(=O)n(Cc2c(C)cc(C(C)(C)C)c(O)c2C)c1=O,-19.8%
19,O=C1OCCN1/N=C/c1ccc([N+](=O)[O-])o1,1.26% [at 42.4 µM]
20,O=C(CN1CCN(Cc2ccc3c(c2)OCO3)CC1)N1c2ccccc2Sc2ccccc21,8.24% [at 42.4 µM]

row,SMILES,"activity change, negative = inhibition"
1,CCOC(=O)[C@H](O)[C@@H](O)C(=O)OCC,-3.9%
2,O=C(CO)[C@@H](O)[C@H](O)[C@@H](O)CO,-4.8% [at 42.4 µM]
3,NC(N)=NC(=O)Cc1c(Cl)cccc1Cl,4.06% [at 42.4 µM]
4,Cc1ccc(=O)n(-c2ccccc2)c1,1.13% [at 42.4 µM]
5,CCCCN(CCCC)C(=O)N(CCCC)CCCC,13.1%
6,CC(C)=CCC/C(C)=C/COC=O,3.56%
7,CCC(CC)C(=O)O,-0.688%
8,O=C(NCCCN1CCOCC1)c1ccc(Cl)cc1,2.31% [at 42.4 µM]
9,Cc1cc(O)c2c(c1)C(=O)c1cccc(O)c1C2=O,21.6% [at 42.4 µM]
10,O=C1OCc2ccccc21,-8.36%
11,CCCc1ncc(C(=O)O)s1,0.214% [at 42.4 µM]
12,CC(C)(C)NCC(O)c1cc(O)cc(O)c1 (stereo not given),0.591% [at 42.4 µM]
13,CN1Cc2cc(C(=O)N3CCC(C4CCNCC4)CC3)ccc2N[C@@H](CC(=O)O)C1=O,7.75% [at 42.4 µM]
14,O=C(O)CCNC(=O)c1ccccc1,9.63% [at 42.4 µM]
15,CCCCCCCC/C=C\CCCCCCCC(=O)OC[C@@H](O)[C@H]1OC[C@H](O)[C@H]1O,-1.66%
16,CC[N+](CC)(CC)CCOc1cccc(OCC[N+](CC)(CC)CC)c1OCC[N+](CC)(CC)CC,-4.05% [at 42.4 µM]
17,COc1cc(OC)cc(OC)c1,-0.112% [at 42.4 µM]
18,C/C=C/C(=O)OCC(C)C,-6.76%
19,Cc1cc(CCCOc2c(C)cc(-c3noc(C(F)(F)F)n3)cc2C)on1,0.569% [at 42.4 µM]
20,CCOC(=O)C(=O)c1csc(NC=O)n1,-0.164% [at 42.4 µM]
